Drawing on PubChem BioAssay (NCI), this text covers growth for 16 compounds.

Common to all, as to assay: NCI-60 one-dose screen, 48 h (100 = growth as untreated, 0 = no growth, -100 = all killed)
Common to all, as to settings: 10 µM unless noted

Test [1] relates to RPMI-8226 leukemia.
Test [2] deals with OVCAR-5 ovarian.
Test [3] deals with OVCAR-4 ovarian.
Test [4] deals with SK-OV-3 ovarian.
The subject of test [5] is IGROV1 ovarian.
In test [6] the test system is OVCAR-3 ovarian.
In test [7] the test system is HS 578T breast.
The subject of test [8] is NCI/ADR-RES ovarian.
Test [9] relates to T-47D breast.
Test [10] concerns BT-549 breast.
Test [11] deals with MDA-MB-435 melanoma.
For test [12], the system named is SW-620 colon.
Test [13] deals with MCF7 breast.
The test system of test [14] is HCT-116 colon.
The subject of test [15] is HCC-2998 colon.
Test [16] has as its system OVCAR-8 ovarian.
Test [17] concerns KM12 colon.

SMILES strings stand for the structures. About 83,000 compounds went through this panel and 20% of them were active in at least one assay; those are over-represented in the sample as a whole.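 Results are percent growth after 48 hours of single-concentration exposure. 100 means growth as in untreated cells, lower positive values show inhibition; negative values down to -100 show cell death.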 A number with no mark means an inactive call. Activity calls are given as the source filed them. Rule for the calls: active = growth percent below 10; inactive = the rest.

With `CCCCCCCCc1cc[n+](CC(=O)c2ccc(Br)cc2)cc1`, the growth is -9.98% (active) in test [1]; 51.9% in test [2]; 18.8% in test [3]; 22% in test [4]; 1.68% (active) in [5]; -44.1% (active) in [6]. Besides, the growth in test [7] was -29.2% (active); in [8], 93.3%; in [9], -16.6% (active); in [10], 77.8%; in test [11], -15.1% (active); in test [12], -33.7% (active). Moreover, the results for the growth in [13], in test [14] and in test [15] were -74% (active), -43.1% (active) and -67.4% (active), respectively.

Take `C=C1c2c(C)nn(-c3ccc(S(N)(=O)=O)cc3)c2N(C)C23CC1C1(C)c4c(C)nn(-c5ccc(S(N)(=O)=O)cc5)c4N(C)C(C)(CC12)C3` (stereo not given): the growth was -64% (active) in [1]; 40.1% in [16]; 64% in test [2]; 57.6% in [4]; 49.1% in test [5]; 41.6% in test [6]. The growth in test [8] is 79.2%; in test [10] it was 49.6%; in test [11], 32.9%; in test [12], 39.2%; in test [13], 15.9%; in test [14], 14.4%. For the same compound, the growth was 47% in [15] and 33.1% in [17].

For `Clc1cnc(Nc2ccc(OCCN3CCCC3)cc2)nc1NCc1ccco1`, the growth is 6.95% (active) in test [1]; 20.2% in test [16]; 8.69% (active) in test [2]; 51.6% in [3]; 57.8% in test [4]; 15.7% in [5]. Also, the growth in test [7] was 31.4%; in test [8] it was 18.5%; in test [10], 45.7%; in [11] it was 34.5%; in test [12], 6.11% (active); in test [13], -0.965% (active). Besides, the growth in [14] is 7.55% (active); in [15], 59.1%; in [17] it was 4.56% (active).

Regarding `CCn1nc(C#Cc2c(C)ccc3c(Nc4ccc(Cl)cc4)nccc23)c2c(N)ncnc21`, the growth in test [1] was 2.72% (active); in test [16] it was 7.01% (active); in test [2] it was 25.1%; in test [4], -3.61% (active); in test [5], 12.5%; in [6], 7% (active). The growth was 0.71% (active) in test [7]; 11.6% in [8]; 10.5% in test [10]; -26.3% (active) in test [11]; 6.61% (active) in test [13]; 6.73% (active) in [14]. The growth in test [15] is 31.6%; in [17], 14.2%.

Turning to `N#Cc1c(NC(=O)c2cccc(C(F)(F)F)c2)sc2c1CCC(=O)C2`, the growth is -9.7% (active) in test [1]; 12.9% in test [2]; -80.7% (active) in test [3]; 3.53% (active) in test [4]; -50.7% (active) in [5]; -46.8% (active) in [6]. The growth in [8] is 7.01% (active); in test [9], -21.6% (active); in [10] it was -77.1% (active); in test [11] it was -74.6% (active); in test [12], -66.2% (active); in test [13] it was 7.82% (active). The growth in test [14] was -63.7% (active); in test [15], 27.2%.

Take `C=CC(=O)Nc1cccc(C)c1Nc1cc(-c2cccnc2Cc2c(C)c(OC)cc(OC)c2C)ncn1`: the growth in test [1] was -24.1% (active); in [16] it was 3.17% (active); in test [2], 57.5%; in [4], 28.7%; in test [5], 42.6%; in test [6], 0.807% (active). Besides, the growth was 29.6% in [7]; 35.3% in [8]; 5.86% (active) in test [10]; 19.9% in test [11]; 24.8% in test [12]; 8.59% (active) in test [13]. The values for the growth in test [14] and in [15] were 15.8% and 71.1%, respectively.

On to `Clc1ccc2c(NCCCN3CCN(c4nc(-n5ccnc5)nc5ccccc45)CC3)ccnc2c1`, for which the growth in test [1] was -48.6% (active); in test [2], 120%; in [3], 64.9%; in test [4] it was 109%; in test [5], 86.5%; in test [6], 90.5%. Moreover, the growth in [7] is 85.5%; in test [8], 90.7%; in [10], 67.6%; in test [11], 71.2%; in [12], -52.9% (active); in [13], -29.3% (active). The growth was 72.8% in test [14], 95.7% in [15] and 87.8% in test [17].

As for `Cn1ncc2c(Nc3ccc(Br)cc3)nc(Nc3ccc(Br)cc3)nc21`, the growth in test [1] is 23.2%; in [16], 59.6%; in test [2] it was 56.9%; in test [3], 51.9%; in test [4] it was 78.1%; in [5], 48.9%. The growth in test [6] was 68.2%; in test [9], 29.1%; in test [10], 62.5%; in test [11] it was 33.5%; in test [12] it was 52.7%; in [13], 3.89% (active). For the same compound, the figures for the growth in test [14] and in test [17] were 37% and 37.1%, respectively.

As to `CN(C)c1cnccn1`, the growth in test [1] is 65.2%; in test [16], 92.5%; in test [2], 114%; in test [4], 90.9%; in [5], 91.1%; in test [6], 104%. Besides, the growth in test [8] was 88.6%; in test [9], 75.9%; in [10] it was 73%; in [11], 100%; in [12], 88.7%; in test [13], 87.3%. Also, the figures for the growth in [14], in [15] and in [17] were 97.3%, 112% and 103%, respectively.

Take `C[C@H]1[C@H]2C3=CC[C@@H]4[C@@]5(C)C/C(=C/c6ccncc6)C(=O)C(C)(C)[C@@H]5CC[C@@]4(C)[C@]3(C)CC[C@@]2(C(=O)N2CCN(C)CC2)CC[C@@H]1C`: the growth in test [1] is 50.2%; in [16], 76.7%; in test [2], 86.7%; in test [4] it was 82.9%; in test [5], 84%; in test [6], 76.3%. In addition, the growth in [7] was 70%; in test [8] it was 80.6%; in test [10], 89.3%; in test [11], 81.9%; in test [12], 83.1%; in test [13], 58.5%. In addition, the growth was 55.4% in test [14], 82.9% in test [15] and 67.5% in test [17].

As to `O=C1C=CC(=Nc2cc(Br)c(O)c(Br)c2)C=C1`, the growth was -18.9% (active) in [1]; 94.7% in test [2]; 50.1% in test [3]; 117% in test [4]; 72.1% in test [5]; 32% in test [6]. The growth in test [7] was 83.8%; in test [8] it was 63.9%; in [9], 70.7%; in [10], 55.1%; in test [11], 36.1%; in test [12] it was 46.4%. For the same compound, the growth in [13] is 40.1%; in test [14], 43.5%; in [15], 102%; in [17], 94.7%.

As to `CNC(=O)NCC1OC(n2cnc3c(NC(=O)Nc4ccccc4)ncnc32)C2OC(C)(C)OC12` (stereo not given), the growth in [1] was 87.2%; in test [16], 100%; in [2], 109%; in test [3] it was 89.6%; in [4], 79.3%; in test [6] it was 89%. Moreover, the growth in test [8] was 101%; in test [9], 74.7%; in [10], 71.7%; in test [11], 101%; in test [12], 91.1%; in test [13], 85.4%. The figures for the growth in test [14], in test [15] and in test [17] were 81.1%, 95.5% and 89.9%, respectively.

`C=C1C(=O)O[C@H]2[C@H]1CC/C(Cn1cc(CNCCc3c[nH]c4ccc(Cl)cc34)nn1)=C\CC[C@@]1(C)O[C@@H]21`: the growth in test [1] was 9.44% (active); in test [16] it was 59.6%; in test [2], 83.5%; in test [4], 72.6%; in [5], 2.11% (active); in [6] it was 11.9%. The growth in test [7] is 83.4%; in test [8] it was 102%; in [10], 74.7%; in test [11], 68%; in [12], 2.69% (active); in test [13], 42.9%. The growth was 11.2% in [14], 103% in test [15] and 82.9% in test [17].

Turning to `C=C1C(=O)O[C@H]2[C@H]1CC/C(Cn1cc(CNCCc3c[nH]c4ccccc34)nn1)=C\CC[C@@]1(C)O[C@@H]21`, the growth in test [1] was 76.5%; in test [16] it was 92.5%; in [2], 88.8%; in test [4], 80.9%; in test [5] it was 68.8%; in test [6], 69.4%. Also, the growth in test [8] was 99.9%; in [10] it was 90.6%; in test [11] it was 97%; in [12] it was 46.1%; in test [13], 90.2%; in test [14], 64.8%. For the same compound, the growth in test [15] is 97.1%; in test [17], 98%.

For the compound `O=C1NN(C(=O)c2ccc(O)cc2)C(c2ccccc2)=N/C1=C\c1cn(-c2ccccc2)nc1-c1ccccc1`, the growth was 90% in [1]; 97.2% in [16]; 94% in [2]; 92.6% in test [4]; 91.5% in test [5]; 112% in test [6]. In addition, the growth was 99.8% in test [7]; 99.7% in [8]; 94.7% in test [10]; 105% in test [11]; 110% in test [12]; 96% in test [13]. The growth is 95.7% in test [14], 104% in test [15] and 98.1% in [17].

For `Cc1ccc(S(=O)(=O)Nc2sccc2-c2nc(-c3ccccc3)no2)cc1`, the growth in test [1] is 84.2%; in test [16] it was 89.4%; in test [2] it was 85.8%; in [3], 95.1%; in test [4], 89.1%; in [5], 87.9%. In addition, the growth in test [7] was 97%; in test [8], 99.2%; in test [10], 92.5%; in [11], 95.6%; in test [12], 97%; in test [13], 93.1%. The growth in test [14] was 85.9%; in test [15] it was 97.8%; in test [17], 90.1%.
